Experimental data taken from publication PMC7862700, “An all-to-all approach to the identification of sequence-specific readers for epigenetic DNA modifications on cytosine”.

What was measured:
Assay in all cases: DAPPL (digital affinity profiling via proximity ligation, sequencing); 10 mM Tris-HCl pH 7.5, 50 mM NaCl, 1 mM DTT, 4% glycerol, room temperature, 30 min; GST-TFs on glutathione beads, 16-mer random dsDNA library, 0.1% formaldehyde crosslink after washing; high values mean tight binding
FLI1 = target: T1, FLI1 (Homo sapiens, UniProt Q01543 1-452); details: protein: recombinant; tags: N-terminal GST; dsDNA, one strand shown
T1 sequence: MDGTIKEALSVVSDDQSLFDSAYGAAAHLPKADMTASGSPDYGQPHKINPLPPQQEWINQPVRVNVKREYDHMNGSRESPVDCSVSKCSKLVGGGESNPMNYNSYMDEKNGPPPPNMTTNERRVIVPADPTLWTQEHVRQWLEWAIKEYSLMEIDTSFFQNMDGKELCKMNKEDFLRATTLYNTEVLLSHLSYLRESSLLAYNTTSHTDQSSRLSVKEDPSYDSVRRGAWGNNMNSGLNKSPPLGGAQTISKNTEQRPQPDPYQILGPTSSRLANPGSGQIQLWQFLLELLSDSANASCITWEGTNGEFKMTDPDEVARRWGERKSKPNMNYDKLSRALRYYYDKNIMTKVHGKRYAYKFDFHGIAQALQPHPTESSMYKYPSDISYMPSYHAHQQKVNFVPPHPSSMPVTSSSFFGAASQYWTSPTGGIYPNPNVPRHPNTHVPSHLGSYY
Method in brief: (§1)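 Pools of DNA-barcoded human transcription factors, expressed in yeast as GST fusions on glutathione beads and combined with a tag-only sample, were incubated with 200 nmole of a 16-mer random double-stranded DNA library. Incubation took 30 min at room temperature in Tris/NaCl/DTT/glycerol buffer and was followed by washing, 0.1% formaldehyde crosslinking, proximity ligation (BsaI/T4 ligase, 1 h, 37 °C), PCR amplification and sequencing on an Illumina NextSeq500. Binding signal is the ratio of a hexamer's read frequency for a factor to its frequency for the tag-only sample.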

ELK1 = target: T2, ELK1 (Homo sapiens, UniProt P19419 1-428); details: protein: recombinant; tags: N-terminal GST; dsDNA, one strand shown
T2 sequence: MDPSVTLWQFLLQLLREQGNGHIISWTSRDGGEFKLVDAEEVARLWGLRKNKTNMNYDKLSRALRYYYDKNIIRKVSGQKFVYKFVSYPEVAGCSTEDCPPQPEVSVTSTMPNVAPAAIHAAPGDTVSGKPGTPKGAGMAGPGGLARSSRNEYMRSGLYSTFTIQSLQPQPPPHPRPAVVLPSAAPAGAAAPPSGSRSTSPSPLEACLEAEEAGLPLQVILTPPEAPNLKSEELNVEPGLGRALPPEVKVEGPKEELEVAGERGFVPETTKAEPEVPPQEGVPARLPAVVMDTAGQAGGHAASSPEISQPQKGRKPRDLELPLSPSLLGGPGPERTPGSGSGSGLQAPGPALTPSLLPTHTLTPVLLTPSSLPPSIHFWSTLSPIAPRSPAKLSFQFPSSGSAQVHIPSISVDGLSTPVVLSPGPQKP
Method in brief: as §1

GABPA = target: T3, GABPA (Homo sapiens, UniProt Q06546 1-454); details: protein: recombinant; tags: N-terminal GST; dsDNA, one strand shown
T3 sequence: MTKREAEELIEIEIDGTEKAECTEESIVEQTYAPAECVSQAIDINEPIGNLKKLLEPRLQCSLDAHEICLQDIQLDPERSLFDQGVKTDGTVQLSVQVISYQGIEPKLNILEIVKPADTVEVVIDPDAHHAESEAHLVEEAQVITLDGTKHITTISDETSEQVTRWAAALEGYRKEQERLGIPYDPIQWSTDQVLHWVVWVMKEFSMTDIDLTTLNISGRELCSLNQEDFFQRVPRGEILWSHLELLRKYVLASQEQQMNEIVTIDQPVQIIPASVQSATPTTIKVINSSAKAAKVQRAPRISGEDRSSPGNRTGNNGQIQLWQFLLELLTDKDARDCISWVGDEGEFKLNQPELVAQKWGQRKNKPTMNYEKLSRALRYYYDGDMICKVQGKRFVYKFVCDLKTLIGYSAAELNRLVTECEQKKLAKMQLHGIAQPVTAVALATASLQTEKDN
Method in brief: as §1

ERG = target: T4, ERG (Homo sapiens, UniProt P11308 1-479); details: protein: recombinant; tags: N-terminal GST; dsDNA, one strand shown
T4 sequence: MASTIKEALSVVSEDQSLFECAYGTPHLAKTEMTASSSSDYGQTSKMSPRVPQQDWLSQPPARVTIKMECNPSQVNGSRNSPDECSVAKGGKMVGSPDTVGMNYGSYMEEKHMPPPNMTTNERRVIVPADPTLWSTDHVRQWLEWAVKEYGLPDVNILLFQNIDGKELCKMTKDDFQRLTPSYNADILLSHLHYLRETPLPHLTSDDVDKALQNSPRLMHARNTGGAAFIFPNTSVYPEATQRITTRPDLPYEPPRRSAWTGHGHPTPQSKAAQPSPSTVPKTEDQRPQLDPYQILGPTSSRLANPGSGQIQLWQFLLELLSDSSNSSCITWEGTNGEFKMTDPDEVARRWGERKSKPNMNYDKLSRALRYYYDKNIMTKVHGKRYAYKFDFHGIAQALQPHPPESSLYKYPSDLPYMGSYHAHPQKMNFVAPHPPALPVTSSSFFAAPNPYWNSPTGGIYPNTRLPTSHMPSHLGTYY
Method in brief: as §1

ELF1 = ELF1 (Homo sapiens, UniProt P32519 1-619); details: protein: recombinant; tags: N-terminal GST; dsDNA, one strand shown
Chain of ELF1 (P32519 whole entry): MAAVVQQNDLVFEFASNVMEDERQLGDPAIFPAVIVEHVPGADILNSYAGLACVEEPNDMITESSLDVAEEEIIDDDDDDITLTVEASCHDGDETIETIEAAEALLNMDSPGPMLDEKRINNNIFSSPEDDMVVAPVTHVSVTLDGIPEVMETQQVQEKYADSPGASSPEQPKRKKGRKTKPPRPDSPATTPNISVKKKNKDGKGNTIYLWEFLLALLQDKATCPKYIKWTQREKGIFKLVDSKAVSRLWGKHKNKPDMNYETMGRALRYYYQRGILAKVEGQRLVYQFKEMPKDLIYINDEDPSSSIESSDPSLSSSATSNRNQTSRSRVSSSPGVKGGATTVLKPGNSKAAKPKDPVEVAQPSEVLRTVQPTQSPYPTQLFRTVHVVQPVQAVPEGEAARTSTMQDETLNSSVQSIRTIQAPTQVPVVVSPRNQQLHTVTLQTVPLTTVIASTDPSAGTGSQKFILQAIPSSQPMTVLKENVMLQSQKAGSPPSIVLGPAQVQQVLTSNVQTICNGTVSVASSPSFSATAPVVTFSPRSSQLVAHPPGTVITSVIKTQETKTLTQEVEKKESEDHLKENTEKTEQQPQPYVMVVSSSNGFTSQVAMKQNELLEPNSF
Method in brief: as §1

EHF = target: T5, EHF (Homo sapiens, UniProt Q9NZC4 1-300); details: protein: recombinant; tags: N-terminal GST; dsDNA, one strand shown
T5 sequence: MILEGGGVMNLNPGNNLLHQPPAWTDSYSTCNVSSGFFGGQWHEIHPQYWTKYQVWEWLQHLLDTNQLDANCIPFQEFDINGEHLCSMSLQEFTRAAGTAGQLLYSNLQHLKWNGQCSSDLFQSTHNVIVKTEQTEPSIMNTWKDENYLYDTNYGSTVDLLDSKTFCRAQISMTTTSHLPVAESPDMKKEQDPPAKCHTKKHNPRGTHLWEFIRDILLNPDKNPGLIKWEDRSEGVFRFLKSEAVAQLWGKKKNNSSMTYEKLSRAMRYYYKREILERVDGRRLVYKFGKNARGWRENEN
Method in brief: as §1

SPI1 = SPI1 (Homo sapiens, UniProt P17947 1-270); details: protein: recombinant; tags: N-terminal GST; dsDNA, one strand shown
Method in brief: as §1

SPIB = SPIB (Homo sapiens, UniProt Q01892 1-262); details: protein: recombinant; tags: N-terminal GST; dsDNA, one strand shown
Chain of SPIB (Q01892 whole entry): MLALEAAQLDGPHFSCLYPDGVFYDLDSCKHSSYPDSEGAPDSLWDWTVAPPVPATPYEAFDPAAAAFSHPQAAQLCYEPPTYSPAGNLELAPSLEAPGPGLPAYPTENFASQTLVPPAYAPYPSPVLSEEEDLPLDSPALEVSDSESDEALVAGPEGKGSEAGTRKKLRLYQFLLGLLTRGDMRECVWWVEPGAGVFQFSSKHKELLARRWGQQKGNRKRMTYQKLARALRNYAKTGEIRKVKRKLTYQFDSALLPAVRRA
Method in brief: as §1

ELK3 = target: T6, ELK3 (Homo sapiens, UniProt P41970 1-407); details: protein: recombinant; tags: N-terminal GST; dsDNA, one strand shown
T6 sequence: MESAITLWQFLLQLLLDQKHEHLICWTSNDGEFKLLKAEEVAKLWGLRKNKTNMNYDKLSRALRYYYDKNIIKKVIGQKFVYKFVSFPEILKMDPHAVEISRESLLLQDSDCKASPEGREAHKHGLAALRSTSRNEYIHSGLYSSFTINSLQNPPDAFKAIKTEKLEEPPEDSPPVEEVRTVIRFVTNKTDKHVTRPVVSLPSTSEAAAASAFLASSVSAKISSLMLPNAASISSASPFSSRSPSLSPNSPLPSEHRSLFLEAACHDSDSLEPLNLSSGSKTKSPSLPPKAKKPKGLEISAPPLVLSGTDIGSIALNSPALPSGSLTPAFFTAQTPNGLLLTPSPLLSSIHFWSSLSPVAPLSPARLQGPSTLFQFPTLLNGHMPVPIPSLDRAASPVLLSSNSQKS
Method in brief: as §1

FEV = target: T7, FEV (Homo sapiens, UniProt Q99581 1-238); details: protein: recombinant; tags: N-terminal GST; dsDNA, one strand shown
T7 sequence: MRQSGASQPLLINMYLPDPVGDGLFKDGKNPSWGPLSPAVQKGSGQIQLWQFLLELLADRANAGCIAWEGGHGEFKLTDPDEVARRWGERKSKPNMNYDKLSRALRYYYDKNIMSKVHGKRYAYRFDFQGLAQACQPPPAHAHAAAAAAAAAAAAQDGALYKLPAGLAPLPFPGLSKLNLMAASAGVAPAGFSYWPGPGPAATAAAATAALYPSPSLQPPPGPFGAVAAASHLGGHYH
Method in brief: as §1

ETV5 = ETV5 (Homo sapiens, UniProt P41161 1-510); details: protein: recombinant; tags: N-terminal GST; dsDNA, one strand shown
Chain of ETV5 (P41161 whole entry): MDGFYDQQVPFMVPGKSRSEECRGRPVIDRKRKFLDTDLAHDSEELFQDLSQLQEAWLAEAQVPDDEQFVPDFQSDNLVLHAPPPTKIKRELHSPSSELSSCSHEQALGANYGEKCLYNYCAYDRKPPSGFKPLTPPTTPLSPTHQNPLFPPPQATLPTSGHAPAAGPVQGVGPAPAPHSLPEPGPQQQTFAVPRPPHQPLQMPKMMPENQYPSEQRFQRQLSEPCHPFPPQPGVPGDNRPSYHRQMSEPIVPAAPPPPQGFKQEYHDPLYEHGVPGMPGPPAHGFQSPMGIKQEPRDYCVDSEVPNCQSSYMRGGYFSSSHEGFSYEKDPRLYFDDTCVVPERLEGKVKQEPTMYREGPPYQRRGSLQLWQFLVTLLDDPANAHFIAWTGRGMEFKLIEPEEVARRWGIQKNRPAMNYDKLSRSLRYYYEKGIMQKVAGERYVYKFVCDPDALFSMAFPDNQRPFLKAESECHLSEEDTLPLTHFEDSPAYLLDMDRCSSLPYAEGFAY
Method in brief: as §1

HSF1 = HSF1 (Homo sapiens, UniProt Q00613 1-529); details: protein: recombinant; tags: N-terminal GST; chain copies: 3; dsDNA, one strand shown
Chain of HSF1 (Q00613 whole entry): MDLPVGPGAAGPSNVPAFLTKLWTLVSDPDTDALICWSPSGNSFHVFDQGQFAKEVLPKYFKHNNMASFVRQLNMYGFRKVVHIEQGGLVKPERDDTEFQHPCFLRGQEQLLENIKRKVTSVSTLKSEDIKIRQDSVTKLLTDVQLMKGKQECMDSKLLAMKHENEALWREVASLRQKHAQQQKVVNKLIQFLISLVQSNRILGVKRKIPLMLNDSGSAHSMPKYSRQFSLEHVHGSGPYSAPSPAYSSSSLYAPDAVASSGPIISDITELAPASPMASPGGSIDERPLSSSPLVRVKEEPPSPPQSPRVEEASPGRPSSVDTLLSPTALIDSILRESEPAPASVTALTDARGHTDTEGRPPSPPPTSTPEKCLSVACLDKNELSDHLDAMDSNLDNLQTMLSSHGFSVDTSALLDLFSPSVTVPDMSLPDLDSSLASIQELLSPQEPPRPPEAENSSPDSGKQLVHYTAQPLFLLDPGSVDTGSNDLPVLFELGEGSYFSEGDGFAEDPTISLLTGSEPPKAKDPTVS
Method in brief: as §1

SPIC = target: T8, SPIC (Homo sapiens, UniProt Q8N5J4 1-248); details: protein: recombinant; tags: N-terminal GST; dsDNA, one strand shown
T8 sequence: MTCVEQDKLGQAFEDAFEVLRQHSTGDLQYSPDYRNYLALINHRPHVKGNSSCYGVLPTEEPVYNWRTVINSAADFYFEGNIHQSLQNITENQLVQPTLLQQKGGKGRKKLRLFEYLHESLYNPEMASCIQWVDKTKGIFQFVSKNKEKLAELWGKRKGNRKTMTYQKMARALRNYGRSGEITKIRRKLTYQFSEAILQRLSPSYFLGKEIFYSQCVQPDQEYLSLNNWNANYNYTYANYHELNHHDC
Method in brief: as §1

ELF4 = ELF4 (Homo sapiens, UniProt Q99607 1-663); details: protein: recombinant; tags: N-terminal GST; dsDNA, one strand shown
Chain of ELF4 (Q99607 whole entry): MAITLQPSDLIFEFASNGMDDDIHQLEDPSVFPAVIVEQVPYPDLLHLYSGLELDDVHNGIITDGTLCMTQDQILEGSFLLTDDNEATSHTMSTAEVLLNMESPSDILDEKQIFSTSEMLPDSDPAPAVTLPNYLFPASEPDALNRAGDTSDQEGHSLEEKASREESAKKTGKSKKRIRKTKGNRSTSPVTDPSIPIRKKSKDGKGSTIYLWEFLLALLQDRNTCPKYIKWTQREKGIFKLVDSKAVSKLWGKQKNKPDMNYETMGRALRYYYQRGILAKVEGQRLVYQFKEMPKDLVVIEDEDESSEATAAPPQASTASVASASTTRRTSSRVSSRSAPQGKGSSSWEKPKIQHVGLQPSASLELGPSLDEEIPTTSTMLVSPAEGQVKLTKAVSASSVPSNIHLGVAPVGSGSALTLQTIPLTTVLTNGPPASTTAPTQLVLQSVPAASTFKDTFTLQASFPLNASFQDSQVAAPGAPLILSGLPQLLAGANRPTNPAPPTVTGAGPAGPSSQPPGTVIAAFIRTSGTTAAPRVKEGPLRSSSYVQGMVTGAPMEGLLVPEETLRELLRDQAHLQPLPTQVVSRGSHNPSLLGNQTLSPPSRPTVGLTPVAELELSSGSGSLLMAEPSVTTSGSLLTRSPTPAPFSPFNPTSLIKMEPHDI
Method in brief: as §1

ELK4 = target: T9, ELK4 (Homo sapiens, UniProt P28324-2 1-405); details: protein: recombinant; tags: N-terminal GST; dsDNA, one strand shown
T9 sequence: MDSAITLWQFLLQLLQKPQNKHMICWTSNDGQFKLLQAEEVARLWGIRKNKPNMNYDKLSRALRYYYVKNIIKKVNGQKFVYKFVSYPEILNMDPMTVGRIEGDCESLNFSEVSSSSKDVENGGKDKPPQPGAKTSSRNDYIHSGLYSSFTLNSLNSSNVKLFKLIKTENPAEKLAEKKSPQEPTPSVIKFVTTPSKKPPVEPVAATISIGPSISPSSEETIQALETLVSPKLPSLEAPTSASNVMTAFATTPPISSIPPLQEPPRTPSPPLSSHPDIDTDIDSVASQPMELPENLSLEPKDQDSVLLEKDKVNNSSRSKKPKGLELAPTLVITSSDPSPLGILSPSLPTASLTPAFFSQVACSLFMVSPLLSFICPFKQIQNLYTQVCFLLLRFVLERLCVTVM
Method in brief: as §1

ETV2 = target: T10, ETV2 (Homo sapiens, UniProt O00321 1-342); details: protein: recombinant; tags: N-terminal GST; dsDNA, one strand shown
T10 sequence: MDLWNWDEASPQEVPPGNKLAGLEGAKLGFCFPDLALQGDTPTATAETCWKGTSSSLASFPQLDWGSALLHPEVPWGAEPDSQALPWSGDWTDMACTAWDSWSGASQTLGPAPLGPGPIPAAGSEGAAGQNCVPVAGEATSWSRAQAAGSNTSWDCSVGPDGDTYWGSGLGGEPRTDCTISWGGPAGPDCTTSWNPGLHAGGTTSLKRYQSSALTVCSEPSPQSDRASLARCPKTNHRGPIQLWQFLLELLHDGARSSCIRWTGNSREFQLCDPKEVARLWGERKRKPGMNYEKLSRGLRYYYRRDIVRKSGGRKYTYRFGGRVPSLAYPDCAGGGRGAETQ
Method in brief: as §1

ELF3 = target: T11, ELF3 (Homo sapiens, UniProt P78545 1-371); details: protein: recombinant; tags: N-terminal GST; dsDNA, one strand shown
T11 sequence: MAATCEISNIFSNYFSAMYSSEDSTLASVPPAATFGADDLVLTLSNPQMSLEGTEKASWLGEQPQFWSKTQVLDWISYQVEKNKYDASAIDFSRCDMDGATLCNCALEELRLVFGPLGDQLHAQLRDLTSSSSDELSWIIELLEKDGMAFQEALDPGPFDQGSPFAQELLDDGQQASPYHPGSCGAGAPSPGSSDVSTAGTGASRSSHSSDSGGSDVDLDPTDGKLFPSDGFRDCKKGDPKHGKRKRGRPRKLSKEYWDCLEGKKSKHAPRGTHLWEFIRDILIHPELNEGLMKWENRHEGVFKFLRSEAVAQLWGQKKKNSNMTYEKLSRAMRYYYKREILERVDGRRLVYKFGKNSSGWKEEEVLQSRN
Method in brief: as §1

CRX = CRX (Homo sapiens, UniProt O43186 1-299); details: protein: recombinant; tags: N-terminal GST; dsDNA, one strand shown
Chain of CRX (O43186 whole entry): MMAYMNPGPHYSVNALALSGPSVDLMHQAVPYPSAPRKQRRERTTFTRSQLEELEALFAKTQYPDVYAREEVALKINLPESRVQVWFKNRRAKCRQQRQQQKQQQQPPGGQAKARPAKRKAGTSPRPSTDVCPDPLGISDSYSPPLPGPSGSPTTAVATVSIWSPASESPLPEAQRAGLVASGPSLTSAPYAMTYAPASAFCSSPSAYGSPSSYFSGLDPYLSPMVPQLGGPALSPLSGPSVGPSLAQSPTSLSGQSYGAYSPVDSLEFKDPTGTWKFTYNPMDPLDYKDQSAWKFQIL
Method in brief: as §1

ETV1 = ETV1 (Homo sapiens, UniProt P50549 1-477); details: protein: recombinant; tags: N-terminal GST; dsDNA, one strand shown
Chain of ETV1 (P50549 whole entry): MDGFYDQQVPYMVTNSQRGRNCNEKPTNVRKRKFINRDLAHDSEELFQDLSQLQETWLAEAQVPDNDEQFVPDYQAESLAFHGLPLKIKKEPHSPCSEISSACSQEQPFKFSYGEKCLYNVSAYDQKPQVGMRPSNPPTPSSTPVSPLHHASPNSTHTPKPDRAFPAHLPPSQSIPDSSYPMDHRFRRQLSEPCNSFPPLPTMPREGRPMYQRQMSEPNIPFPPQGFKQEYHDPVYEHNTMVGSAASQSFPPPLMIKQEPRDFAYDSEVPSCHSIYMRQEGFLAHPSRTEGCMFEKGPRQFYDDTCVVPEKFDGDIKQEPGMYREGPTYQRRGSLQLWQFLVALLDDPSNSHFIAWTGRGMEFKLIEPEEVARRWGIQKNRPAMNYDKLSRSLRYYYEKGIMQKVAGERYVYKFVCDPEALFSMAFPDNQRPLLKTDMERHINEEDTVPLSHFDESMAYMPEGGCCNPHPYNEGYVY
Method in brief: as §1

Sequence: CTTTGG
- binding signal (FLI1): 1.15 fold enrichment (6-mer frequency, TF over GST control)
- binding signal (ELK1): 1.12 fold enrichment (6-mer frequency, TF over GST control)
- binding signal (GABPA): 1.21 fold enrichment (6-mer frequency, TF over GST control)
- binding signal (ERG): 1.07 fold enrichment (6-mer frequency, TF over GST control)
- binding signal (ELF1): 1.17 fold enrichment (6-mer frequency, TF over GST control)
- binding signal (EHF): 1.11 fold enrichment (6-mer frequency, TF over GST control)
- binding signal (SPI1): 1.21 fold enrichment (6-mer frequency, TF over GST control)
- binding signal (SPIB): 1.04 fold enrichment (6-mer frequency, TF over GST control)
- binding signal (ELK3): 1.13 fold enrichment (6-mer frequency, TF over GST control)
- binding signal (FEV): 1.15 fold enrichment (6-mer frequency, TF over GST control)
- binding signal (ETV5): 1.17 fold enrichment (6-mer frequency, TF over GST control)
- binding signal (HSF1): 1.26 fold enrichment (6-mer frequency, TF over GST control)
- binding signal (SPIC): 1.17 fold enrichment (6-mer frequency, TF over GST control)
- binding signal (ELF4): 1.16 fold enrichment (6-mer frequency, TF over GST control)
- binding signal (ELK4): 1.02 fold enrichment (6-mer frequency, TF over GST control)
- binding signal (ETV2): 1.27 fold enrichment (6-mer frequency, TF over GST control)
- binding signal (ELF3): 1.23 fold enrichment (6-mer frequency, TF over GST control)
- binding signal (CRX): 1.29 fold enrichment (6-mer frequency, TF over GST control)
- binding signal (ETV1): 1.17 fold enrichment (6-mer frequency, TF over GST control)
